Assay results as given in PubChem BioAssay AID619 (University of Pittsburgh Molecular Library Screening Center, 2007).
In all, about 97,000 compounds went through this assay and about 520 (0.54%) were called active. The list comes from a sample in which actives are over-represented; it also holds similar structures and randomly drawn compounds. A number with no mark means an inactive call.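 Rule for the calls: active = inhibition of 50% or more in the single-concentration screen; inactive = inhibition below 50%.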

What follows are compounds tested against Serine/threonine-protein kinase PLK1 (Homo sapiens) (UniProt P53350) (assay: Plk1 peptide phosphorylation blockers – biochemical, TR-FRET, primary screen (AID 619;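 note: 0% = DMSO max control and 100% = H-89 dihydrochloride min control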)). Conditions: recombinant PLK1 kinase, at 10 µM, active compounds read high.
Chain of Serine/threonine-protein kinase PLK1 (Homo sapiens) (P53350 whole entry, looked up): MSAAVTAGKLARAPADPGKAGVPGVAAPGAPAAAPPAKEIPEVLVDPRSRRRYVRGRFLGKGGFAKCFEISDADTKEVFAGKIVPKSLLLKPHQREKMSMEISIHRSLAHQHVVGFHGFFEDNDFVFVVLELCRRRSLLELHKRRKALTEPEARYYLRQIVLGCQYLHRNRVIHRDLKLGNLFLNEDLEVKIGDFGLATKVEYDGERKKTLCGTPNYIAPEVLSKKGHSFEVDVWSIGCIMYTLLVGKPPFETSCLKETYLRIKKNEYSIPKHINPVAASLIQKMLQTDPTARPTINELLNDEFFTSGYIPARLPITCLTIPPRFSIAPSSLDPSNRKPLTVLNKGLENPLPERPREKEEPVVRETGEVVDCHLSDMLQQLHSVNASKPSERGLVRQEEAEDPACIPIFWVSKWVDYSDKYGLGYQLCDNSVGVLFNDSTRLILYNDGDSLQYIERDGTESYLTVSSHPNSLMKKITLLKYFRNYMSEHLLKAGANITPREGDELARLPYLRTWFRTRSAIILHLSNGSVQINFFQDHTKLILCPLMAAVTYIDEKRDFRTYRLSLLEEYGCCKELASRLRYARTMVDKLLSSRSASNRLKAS

SMILES | inhibition
COc1cccc(/C=N/NC(=O)C(=O)N2CCCC2)c1 | -9.34%
COC(=O)/C=C/C(=O)NCc1ccco1 | -9.17%
CCN(CC)C(=O)CSc1nnc(C2CCCCC2)o1 | -6.95%
O=C(CSCc1ccc([N+](=O)[O-])cc1)Nc1cccc(C(=O)Nc2ccccc2C(=O)O)c1 | -6%
COc1ccc(-c2nnc(SCC(=O)NC3CCCCC3)o2)cc1OC | -12.8%
CCC(=O)NNc1cc(=O)c2c(=O)n(C)c(=O)n(C)c2[nH]1 | -9.06%
CCN1C(=O)C(CC(=O)Nc2cc(C)ccc2C)SC1=Nc1ccc(S(N)(=O)=O)cc1 (stereo not drawn) | -2.89%
Cn1c(=O)[nH]c(=O)c2c1nc(NCCCn1ccnc1)n2Cc1cccc(Br)c1 | 51.2% (active)
FC(F)(F)c1cc(C(F)(F)F)c2ccc(N3CCN(c4ccccc4)CC3)nc2n1 | -4.18%
COCCCNC(=O)C1CC(=O)N(CCc2ccccc2)C1 (stereo not drawn) | -12.8%
COc1ccc(CC(=O)Nc2sc(Cc3ccccc3)c(C)c2C(N)=O)cc1 | -12%
COc1ccc(C(C(=O)NCc2ccccc2)N(Cc2cccs2)C(=O)c2cnccn2)cc1 (stereo not drawn) | -8.73%
O=C(Nc1ccc2c(c1)OCCO2)C(c1ccc(F)cc1)N1CCCCC1 (stereo not drawn) | 1.96%
Cc1nc2cc(NC(=O)CSc3nc4c(C)cccc4cc3C#N)ccc2s1 | -34.1%
CC1CCN(S(=O)(=O)c2ccc(S(=O)(=O)NCc3ccco3)cc2)CC1 | -3.69%
COC(=O)C1C(=O)NCC1c1ccc(C)cc1 (stereo not drawn) | -7.84%
Cc1noc(C)c1COC(=O)c1cc2ccccc2cc1O | -5.75%
Fc1ccccc1COc1ccccc1CNCc1ccncc1 | -5.47%
O=C(Nc1cccc(F)c1)c1ccc(S(=O)(=O)N2CCCC2)cc1 | 72.1% (active)
COc1ccc(-c2nc(CS(=O)CC(=O)NCc3cccnc3)c(C)o2)cc1OC (stereo not drawn) | 78.2% (active)
CCCc1nnc(NC(=O)CN2C(=O)c3ccccc3S2(=O)=O)s1 | -11%
C=CCn1c(SCc2c(C(=O)OC)sc(N)c2C(=O)OC)nnc1-c1ccc(Cl)cc1 | 0.32%
Cc1ccoc1C(=O)Nc1cccc(Oc2ccccc2)c1 | 1.94%
CCc1nnc(NC(=O)c2cccs2)s1 | 60.3% (active)

SMILES | inhibition
COc1ccc(-c2cc(C3CCN(c4ncccc4[N+](=O)[O-])CC3)[nH]n2)cc1 | -0.7%
Cc1c(Nc2cc(N3CCCC(C)C3)c3nonc3c2[N+](=O)[O-])c(=O)n(-c2ccccc2)n1C (stereo not drawn) | -8.74%
CCOC(=O)N1CCC(N(CCOC)C(=O)Nc2ccc(C)c(C)c2)CC1 | -7.06%
CCOC(=O)C1=C(C)NC2=C(C(=O)CC(C)(C)C2)C1c1ccsc1 (stereo not drawn) | -9.3%
Cc1ccnc(N2C(=O)c3ccccc3C2Nc2ccc3c(c2)OCCO3)c1 (stereo not drawn) | 75.7% (active)
O=C(O)CCC(=O)NCc1ccc(C(=O)O)cc1 | -9.7%
CC(=O)c1cnn(-c2cc(Oc3ccc(F)cc3)ncn2)c1C | -5.47%
Cc1oc2nc(SCC(=O)NCc3cccnc3)nc(N)c2c1C | 5.49%
CN1/C(=C\C=C2\N=C(c3ccc(F)cc3)OC2=O)C(C)(C)c2ccccc21 | -25.2%
COc1ccc(-c2nc(CS(=O)CC(=O)N3CCc4ccccc4C3)c(C)o2)cc1 (stereo not drawn) | -0.36%
COc1cc(OC)cc(-c2cc3nc(C4CCN(C(=O)OC(C)(C)C)CC4)cc(=O)n3[nH]2)c1 | -8.81%
O=C(Nc1nnc(SCc2c(Cl)cccc2Cl)s1)C1CCCO1 (stereo not drawn) | 2.16%
CN1CCN(c2cc(=O)n(-c3ccc(Cl)cc3)c(=O)[nH]2)CC1 | 67.4% (active)
Cc1c(Cl)c([N+](=O)[O-])nn1Cc1ccc(C(=O)N/N=C\c2cc(Cl)ccc2O)o1 | -11.3%
Cc1[nH]n(-c2ccc([N+](=O)[O-])cc2)c(=O)c1C=NCCN1CCN(C(=O)c2ccccc2F)CC1 | -16.1%
CC/C(=N/Nc1ccccc1)c1cnnc(SC)n1 | -14.3%
CN(C)/C=C/C(=O)c1ccccc1F | -7.63%
COc1ccc(C(C#N)N2N=C(C)CC2(C)C)cc1 (stereo not drawn) | -2.1%
CC1CN(c2cc(=O)n(-c3cccc(Br)c3)c(=O)[nH]2)CC(C)O1 (stereo not drawn) | -9.28%
CC1(C)Cc2c(sc3nc(SCC(=O)NCc4ccccc4)n(-c4ccccc4)c(=O)c23)CS1 | -3.27%
O=C(Nc1ccccc1Cl)O/N=C(/c1ccccc1)c1ccccn1 | -2.38%
CC1CSc2nnc(CCc3ccccc3)n21 (stereo not drawn) | 85.2% (active)
Cc1ccc(Nc2nc(C)cc(C)c2C(N)=O)cc1 | -8.3%
C=CCNc1nc(N)c(C(=C(C#N)C#N)c2ccccc2)s1 | -9.14%

SMILES | inhibition
CN(C)/C=C(\C#N)C(=O)c1cccnc1Oc1ccc(F)cc1F | -4.48%
Cc1ccccc1CSCCNC(=O)c1ccc(Cl)c(S(=O)(=O)N2CCOCC2)c1 | -1.84%
CC1CCN(c2ccc(S(=O)(=O)Nc3cc(C(=O)O)cc(C(=O)O)c3)cc2[N+](=O)[O-])CC1 | -8.56%
O=C(Nc1ccc(S(=O)(=O)N2CCc3ccccc3C2)cc1)c1ccccc1 | -9.1%
COc1ccc2[nH]cc(/C=C(/C#N)S(=O)(=O)c3ccccc3)c2c1 | 0.68%
CCOC(=O)N1CCN(C(c2cccnc2)c2ccc3cccnc3c2O)CC1 (stereo not drawn) | 5.49%
CCC(C)(C)n1nnnc1CN1CCN(c2nc3ccc(C)cc3cc2C#N)CC1 | -9.44%
CCCc1nc(NCc2ccc3c(c2)OCO3)c2nnn(Cc3ccccc3Cl)c2n1 | -9.3%
Cc1ccc(Cc2cnc(NC(=O)/C(C#N)=C/c3ccc(-c4cccc([N+](=O)[O-])c4)o3)s2)cc1 | -5.56%
Cc1cc(S(=O)(=O)NC2CCCCC2)ccc1OCC(=O)NCc1cccnc1 | -6.44%
O=C(c1ccc(F)cc1)c1c[nH]c(C(=O)NCc2cccnc2)c1 | 3.12%
Cc1cccc(C(=O)Nc2ccccc2-c2nnn(CC(=O)Nc3ccc4c(c3)OCCO4)n2)c1 | -19.8%
O=C1c2ccccc2C(Nc2ccc3c(c2)OCCO3)N1Cc1ccco1 (stereo not drawn) | -13.3%
Cc1cccc(N2C(=O)C3C(c4ccccc4)OC4(C(=O)c5ccccc5C4=O)C3C2=O)c1 (stereo not drawn) | -6.04%
CCOC(=O)C1=C(NC(=S)NC(=O)c2ccccc2)c2ccccc2CC1(C)C | 5.6%
C=CCNC(=S)N/N=C/c1ccc(OCc2ccccc2)cc1 | 7.95%
CCN(CC)Cc1cc(C(C)=O)ccc1O | -5.02%
Cc1ccc2nc(SC(C)C(=O)NCc3ccco3)[nH]c2c1 (stereo not drawn) | 1.32%
CCn1c(C)nc2c1C(=O)c1ccccc1C2=O | -6.21%
O=C(NCc1ccccn1)c1cc(-c2ccccc2Cl)on1 | -11.3%
Cn1nc(C(F)(F)F)c(C(=O)Nc2cccc(C(F)(F)F)c2)c1SCc1ccc(Cl)cc1 | -9.84%
CC1=CC(=O)C=CC1(C)C(Cl)(Cl)Cl (stereo not drawn) | -6.25%
Cc1nn(C)c(Oc2ccccc2)c1[N+](=O)[O-] | -6.21%
c1cncc(-c2nnc3n2C2(CCCCC2)Cc2ccccc2-3)c1 | -8.5%

SMILES | inhibition
COc1ccccc1NS(=O)(=O)N(C)C | -7.41%
COc1cc(OC)c(-n2c(C)cc(C=O)c2C)cc1Cl | -6.8%
CCCCNC(=O)CCn1c(=S)[nH]c2cc3c(cc2c1=O)OCO3 | -10.8%
COCC(=O)Nc1ccc(Br)cc1 | 2.4%
COc1ccc(CCN2C(=O)C3CC=C(C)CC3C2=O)cc1OC (stereo not drawn) | -10.2%
CCOC(=O)c1c(NC(=S)Nc2ccccc2)sc2c1CCN(C)C2 | -13.1%
COc1ccc(C(=O)c2c(C)oc3cc([N+](=O)[O-])c(O)c([N+](=O)[O-])c23)cc1 | -2.19%
CC1C/C(=N/NC(=O)c2cccs2)CC(C)(C)C1 (stereo not drawn) | -10.1%
O=C(Cn1cncn1)N/N=C/c1c2ccccc2cc2ccccc12 | -1.05%
CCN1C(=O)/C(=C2/Sc3ccc(OC)cc3N2C)SC1=Nc1ccc(C)cc1 | -9.58%
CCC(C)NC(=O)CCCc1ccccc1 (stereo not drawn) | 3.26%
CCc1ccc2c(c1)cc(CN(C(=S)Nc1ccccc1Cl)C1CC1)c1nnnn12 | -115%
CC(=O)Nc1ccc(NC(=O)c2sc3nc4c(c(-c5ccc(C)cc5)c3c2N)CCC4)cc1 | -27.3%
COc1ccc(CN(Cc2ccco2)S(=O)(=O)c2ccc(S(=O)(=O)N3CCCC3)cc2)cc1 | -1.36%
CNC(=O)CSc1nnc(CCc2ccccc2)n1-c1ccccc1 | -5.54%
COc1nc(-c2ccc(Cl)cc2)ccc1-c1noc(-c2cccs2)n1 | -90.7%
O=C(NCCCCCCCCCNC(=O)C(F)(F)F)C(F)(F)F | -9%
Cn1nc(-c2ccccc2)c(CSc2cccc(Cl)c2)c1Cl | -5.77%
CN(Cc1ccccc1)C(=O)COc1ccccc1 | -6.87%
CC(=O)c1cn(CCCCCCCCCCn2cc(C(C)=O)c(=O)[nH]c2=O)c(=O)[nH]c1=O | -6.55%
CCN1CCN(C(=O)C2(NC(=O)Nc3cccc(F)c3)CCCCC2)CC1 | -9.1%
